For 29 molecules, Potency, activity (max response) and activity change, negative = viability loss results are on record in PubChem BioAssay (NCATS).

Test [1] is described as follows: Viability qHTS for spleen associated tyrosine kinase inhibitor (SYKi) drug resistant MV4-11 cells (AID 1963824). Further: nearly all actives have a fitted effect of over 35% in size. The gist of the method: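 SYK-inhibitor-resistant MV4-11 AML cells were seeded at 500 per well onto compound and cultured 72 hours (37 °C, 5% CO2). CellTiter-Glo was then added, and after 10 min at room temperature, luminescence gave viability.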
In general terms: Quantitative high-throughput screening tests each substance at several concentrations.

Test [2] is described as follows: Cellular viability qHTS for adrenocortical cancer (ACC) cell line SW-13 (AID 1963989). Further: nearly all actives have a fitted effect of over 65% in size.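 On activity (max response): cells grown in serum-free medium with ITS supplement; on the % scale 0 is the no-effect control and ±100 the full control effect.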 The conditions noted are these: SW-13 ACC cells viability, CellTiter-Glo, 48 h; activity (max response): active compounds read low. Put shortly:
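SW-13 cells in ITS-supplemented serum-free DMEM were plated overnight, then exposed for 48 h at 37C to compound titrations (up to 46 uM final). Viability was read by CellTiter-Glo luminescence; four-parameter logistic fits gave IC50 and efficacy.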

A short description of test [3]: Cellular viability qHTS for adrenocortical cancer (ACC) cell line NCI-H295R (AID 1963990). Further: nearly all actives have a fitted effect of over 60% in size.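 On activity change, negative = viability loss: 0% = DMSO only wells and -100% = full killing with cytotoxic reference compound.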 Put shortly:
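Luminescent ATP read-out (CellTiter-Glo, 20 min RT) after 48 h drug exposure of NCI-H295R cells; a titration up to 46 uM final. Data normalized to doxorubicin (100% inhibition) and DMSO (0%); 4-parameter fit gives IC50, max response.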

Where “and” joins values, the source holds several entries; their conditions need not be identical. Equal values may be shown once. Results filed as inconclusive are left out. Values without a mark were called inactive. Calls of active or inactive are those of the source. The call rests on the fitted dose curve; in most records, active means well fitted curve in the direction sought with a large enough effect; inconclusive means small, poorly fitted or top-dose-only effect, or another doubt; inactive means no such curve, though single readings can be large; an effect the other way counts as inactive or inconclusive.
Potency means the concentration at half of the fitted maximal effect.

Consider `O=C1c2ccccc2CCc2ccccc21`, for which the Potency entry in test [1] and in test [3] was “inactive” each time. Further, the activity (max response) in test [2] was 4.16%.

As for `CC1(C)CC[C@]2(C(=O)O)CC[C@]3(C)C(=CC[C@@H]4[C@@]5(C)C[C@@H](O)[C@H](O)C(C)(C)[C@@H]5CC[C@]43C)[C@@H]2C1`, in test [1], the Potency is 18.6 µM (active). In test [2], the activity (max response) was -1.16%. For the same molecule, the Potency result in test [3] is “inactive”.

`CCN1CCN(Cc2ccc(NC(=O)c3ccc(C)c(/C=C/c4cnc5[nH]ccc5c4OC)c3)cc2C(F)(F)F)CC1`: the Potency in test [1] is 20.6 nM (active) and 83.3 nM (active); in test [2], 3.16 µM (active); in test [3], 6.31 µM (active).

For `CCNC(=O)NCCCOc1cccc(CN2CCCCC2)c1`, the Potency entry in test [1] and in test [3] was “inactive” each time. Also, the activity (max response) in test [2] is -6.89%.

As for `Oc1ccc(Cl)cc1Sc1cc(Cl)ccc1O`, the Potency in test [1] was 15 µM (active); in test [2] it was 3.26 µM (active); in test [3] it was 4.11 µM (active).

For the molecule `CCCCCN=C(N)N/N=C/c1c[nH]c2ccc(OC)cc12`, the Potency in test [1] was 2.66 µM (active); in test [2] it was 13 µM (active); in test [3], 23.1 µM (active).

Take `c1cc(Nc2cc(C3CC3)[nH]n2)nc(Nc2ccc3nc[nH]c3c2)n1`: the Potency was 0.0184 µM (active) in test [1], 0.224 µM (active) in test [2] and 8.91 µM (active) in test [3].

Turning to `CC1CCc2c(N3CCC(O)CC3)c(F)cc3c(=O)c(C(=O)O)cn1c23` (configuration not stated), the Potency result in test [1] and in test [3] was “inactive” in each case. Besides, the activity (max response) in test [2] was -4.15%.

For the molecule `COc1ccc(/C=N/NC(=O)c2ccncc2)cc1OC`, the Potency entry in test [1] and in test [3] was “inactive” in each case. For the same molecule, in test [2], the activity (max response) was -2.5%.

With `CCCOc1ccc2c(c1)CC[C@@H]1[C@@H]2CC[C@]2(C)C(OC)CC[C@@H]12` (some centres not stated), the Potency entry in test [1] and in test [3] was “inactive” in each case. Also, the activity (max response) in test [2] was 13.8%.

In the case of `COc1ccc(CCN(C)CCCOc2ccc(S(=O)(=O)c3[nH]c4ccccc4c3C(C)C)cc2)cc1OC`, the Potency in test [1] was 6.61 µM (active); in test [2], 28.2 µM (active); in test [3], 11.2 µM (active).

As to `CC1=C(/C=C/C(C)=C/C=C/C(C)=C\C(=O)O)C(C)(C)CCC1`, in test [1], the Potency was 6.61 µM (active). The activity (max response) in test [2] was -0.514%. For the same molecule, the Potency entry in test [3] was “inactive”.

In the case of `CC(=O)[C@H]1CC[C@H]2[C@@H]3C[C@H](C)C4=CC(=O)CC[C@]4(C)[C@H]3[C@@H](O)C[C@]12C`, in test [1], the Potency is 23.7 µM (active). Also, the activity (max response) in test [2] was 8.53%. Besides, the Potency result in test [3] was “inactive”.

In the case of `CCc1c(C(=O)NNC(=O)[C@@H](O)c2cc(F)cc(F)c2)ccc(O)c1C`, the Potency in test [1] was 9.2 µM (active). The activity (max response) in test [2] was -4.91%. Besides, the Potency entry in test [3] is “inactive”.

Take `COc1cc(/C=C/C(=O)O[C@H]2CC[C@]34C[C@]35CC[C@]3(C)[C@@H]([C@H](C)CCC=C(C)C)CC[C@@]3(C)[C@@H]5CC[C@H]4C2(C)C)ccc1O`: the Potency in test [1] is 16.4 µM (active); in test [2], 14.6 µM (active); in test [3] it was 18.4 µM (active).

`COc1ncc(Nc2ncc([C@H](C)N3CCN(S(C)(=O)=O)CC3)cc2-c2nc(C)nc(N)n2)cc1F`: the Potency in test [1] is 2.35 µM (active); in test [3], 0.224 µM (active). Also, the activity (max response) in test [2] is -5.36%.

For the molecule `Cc1cc(C)nc(NS(=O)(=O)c2ccc(N)cc2)n1`, the Potency result in test [1] and in test [3] was “inactive” throughout. Moreover, in test [2], the activity (max response) is 6.1%.

Take `O=C(c1ccc(NS(=O)(=O)c2cccc3cccnc23)cc1)N1CCN(CC2CC2)CC1`: the Potency entry in test [1] and in test [3] was “inactive” each time. Also, the activity (max response) in test [2] is -19.6%.

Turning to `CCCCOC(=O)NS(=O)(=O)c1sc(CC(C)C)cc1-c1ccc(Cn2ccnc2)cc1`, the Potency in test [1] is 14.8 µM (active); in test [2] it was 28.2 µM (active); in test [3], 25.1 µM (active).

In the case of `O=C(CCOCCOCCOCCOCCC(=O)Nc1c(I)cc(I)c(C(=O)O)c1I)Nc1c(I)cc(I)c(C(=O)O)c1I`, the Potency entry in test [1] and in test [3] was “inactive” throughout. Moreover, the activity (max response) in test [2] was 6.37%.

`Cc1ccc(S(=O)(=O)Nc2cc(C(F)(F)F)ccc2C(=O)Nc2nc(-c3ccccc3)cs2)cc1`: the values for the Potency in test [1], in test [2] and in test [3] were 2.95 µM (active), 2.24 µM (active) and 2.51 µM (active), respectively.

Regarding `Cc1c[nH]c2nc(Nc3ccc(N4CCN(C)CC4)c(F)c3)nc(-c3cccc(CC#N)c3)c12`, the Potency in test [1] is 0.0059 µM (active); in test [2], 2.24 µM (active); in test [3] it was 2.51 µM (active).

Regarding `Nc1ccc(/C=C/C(=O)NCc2cc3cc(-c4ccc(C(=O)N5CCC(F)(F)CC5)cc4)cc(-c4ccc(F)cc4)c3o2)cn1`, the results for the Potency in test [1], in test [2] and in test [3] were 0.206 µM (active), 1.12 µM (active) and 1 µM (active), respectively.

As to `CCOC(=O)N[C@@H]1CC[C@@H]2[C@@H](C1)C[C@H]1C(=O)O[C@H](C)[C@H]1[C@H]2/C=C/c1ccc(-c2cccc(F)c2)cn1`, in test [1], the Potency was 13.2 µM (active). Besides, the activity (max response) in test [2] is -18%. Further, in test [3], the Potency entry was “inactive”.

With `CN1Cc2c(N)cccc2C(c2ccccc2)C1` (configuration not stated), the Potency entry in test [1] and in test [3] was “inactive” each time. In addition, in test [2], the activity (max response) is -0.946%.

As for `C/C(=C\c1csc(C)n1)[C@@H]1C[C@@H]2O[C@]2(C)CCC[C@H](C)[C@H](O)[C@@H](C)C(=O)C(C)(C)[C@@H](O)CC(=O)N1`, the figures for the Potency in test [1], in test [2] and in test [3] were 0.0132 µM (active), 3.16 µM (active) and 8.91 µM (active), respectively.

Consider `Cc1cc(-c2ccccc2)nnc1NCCN1CCOCC1`, for which the Potency result in test [1] and in test [3] was “inactive” throughout. Moreover, in test [2], the activity (max response) was -11%.

Take `COC(=O)C(c1ccccc1Cl)N1CCc2sccc2C1` (configuration not stated): the Potency result in test [1] and in test [3] was “inactive” throughout. Besides, the activity (max response) in test [2] is 0.0767%.

For `CC1CCC(n2c3cnccc3c3cnc(Nc4ccc5c(n4)CCN(C(=O)CO)C5)nc32)CC1` (configuration not stated), in test [1], the Potency is 164 nM (active) and 170 nM (active). Further, the activity (max response) in test [2] is -7.81%. The activity change, negative = viability loss in test [3] is 3.35% [at 9.17 µM].
